This note sets out measurements from PubChem BioAssay.

One may read the inhibition as the relative decrease from the control value, in per cent.

Values without a mark were called inactive. Cut-off read from the data, not from the text of the source: active = inhibition above about 28%; inactive = the rest.

For the assay, the target named is Single-stranded DNA-binding protein (Escherichia coli (strain K12)) (UniProt P0AGE0). Nature of the assay: SSB-ssDNA binding inhibitors – biochemical, fluorescence polarization, NIH Clinical Collection, counter-screen for HCV NS3 helicase inhibitor project (AID 743271). The note with it: E. coli SSB-DNA binding, stronger effect = higher value, concentration not given here.
Regarding `CC(C)(C(=O)c1cccnc1)c1cccnc1`, the inhibition is 1.05%. Turning to `CCc1c(C)[nH]c2c1C(=O)C(CN1CCOCC1)CC2` (configuration not stated), the inhibition is 1.81%.

With `CC(C)(C)NC(=O)[C@H]1CC[C@H]2[C@@H]3CC[C@H]4NC(=O)C=C[C@]4(C)[C@H]3CC[C@]12C`, the inhibition is -2.41%. The result for `CCC(=O)O[C@]1(C(=O)SCF)[C@H](C)C[C@H]2[C@@H]3C[C@H](F)C4=CC(=O)C=C[C@]4(C)[C@@]3(F)[C@@H](O)C[C@@]21C` reads 5.29%.

In the case of `CCCOc1ccc(C(=O)OCCN(CC)CC)cc1N`, the inhibition was 0.29%.

In the case of `N#Cc1ccc(C(c2ccc(C#N)cc2)n2cncn2)cc1`, the inhibition is -1.64%.

For the molecule `CCC1=C(C)CN(C(=O)NCCc2ccc(S(=O)(=O)NC(=O)NC3CCC(C)CC3)cc2)C1=O` (configuration not stated), the inhibition is 0.39%.

As for `COc1cc(C)nc(-n2nc(C)cc2OC)n1`, the inhibition is 5.91%. Consider `CN1CCC(=C2c3ccccc3CCc3sccc32)CC1`, for which the inhibition is -0.87%. As to `Cc1cccc(C)c1NC(=O)C(C)N` (configuration not stated), the inhibition was -3.95%.

For `COc1cc(OC)c(C(=O)CCCN2CCCC2)c(OC)c1`, the inhibition is -3.95%.

Take `CCOc1cc(CC(=O)N[C@@H](CC(C)C)c2ccccc2N2CCCCC2)ccc1C(=O)O`: the inhibition is 2.21%. The result for `O=C(O)/C=C/c1ccc(Cn2ccnc2)cc1` reads -3.95%.

For the molecule `Nc1[nH]c(=O)ncc1F`, the inhibition was -1.64%.

Regarding `C#C[C@]1(O)CC[C@H]2[C@@H]3CCc4cc(OC)ccc4[C@H]3CC[C@@]21C`, the inhibition is 1.44%.

For `CCCc1c(OCCCCc2nn[nH]n2)ccc(C(C)=O)c1O`, the inhibition is -3.18%.

Turning to `CNNCc1ccc(C(=O)NC(C)C)cc1`, the inhibition was -0.1%.
